Reference: the supplement of paper PMC11732987, “Enantioselective OTUD7B fragment discovery through chemoproteomics screening and high-throughput optimisation” (Communications Chemistry, 2025)

Assays:
Assay in all cases: log2 ratio of Biotin-Ahx-Ub-VS probe labelling (fragment/DMSO); higher = less target engagement (more negative = stronger competition), active = hit call of the paper (q ≤ 0.05, log2 ratio ≤ -1)
Details in all cases: compound concentration: 200 uM; treatment time: 3 h
ALG13 = molecular target: T1, ALG13 (UniProt Q9NP73)
T1 sequence (whole entry): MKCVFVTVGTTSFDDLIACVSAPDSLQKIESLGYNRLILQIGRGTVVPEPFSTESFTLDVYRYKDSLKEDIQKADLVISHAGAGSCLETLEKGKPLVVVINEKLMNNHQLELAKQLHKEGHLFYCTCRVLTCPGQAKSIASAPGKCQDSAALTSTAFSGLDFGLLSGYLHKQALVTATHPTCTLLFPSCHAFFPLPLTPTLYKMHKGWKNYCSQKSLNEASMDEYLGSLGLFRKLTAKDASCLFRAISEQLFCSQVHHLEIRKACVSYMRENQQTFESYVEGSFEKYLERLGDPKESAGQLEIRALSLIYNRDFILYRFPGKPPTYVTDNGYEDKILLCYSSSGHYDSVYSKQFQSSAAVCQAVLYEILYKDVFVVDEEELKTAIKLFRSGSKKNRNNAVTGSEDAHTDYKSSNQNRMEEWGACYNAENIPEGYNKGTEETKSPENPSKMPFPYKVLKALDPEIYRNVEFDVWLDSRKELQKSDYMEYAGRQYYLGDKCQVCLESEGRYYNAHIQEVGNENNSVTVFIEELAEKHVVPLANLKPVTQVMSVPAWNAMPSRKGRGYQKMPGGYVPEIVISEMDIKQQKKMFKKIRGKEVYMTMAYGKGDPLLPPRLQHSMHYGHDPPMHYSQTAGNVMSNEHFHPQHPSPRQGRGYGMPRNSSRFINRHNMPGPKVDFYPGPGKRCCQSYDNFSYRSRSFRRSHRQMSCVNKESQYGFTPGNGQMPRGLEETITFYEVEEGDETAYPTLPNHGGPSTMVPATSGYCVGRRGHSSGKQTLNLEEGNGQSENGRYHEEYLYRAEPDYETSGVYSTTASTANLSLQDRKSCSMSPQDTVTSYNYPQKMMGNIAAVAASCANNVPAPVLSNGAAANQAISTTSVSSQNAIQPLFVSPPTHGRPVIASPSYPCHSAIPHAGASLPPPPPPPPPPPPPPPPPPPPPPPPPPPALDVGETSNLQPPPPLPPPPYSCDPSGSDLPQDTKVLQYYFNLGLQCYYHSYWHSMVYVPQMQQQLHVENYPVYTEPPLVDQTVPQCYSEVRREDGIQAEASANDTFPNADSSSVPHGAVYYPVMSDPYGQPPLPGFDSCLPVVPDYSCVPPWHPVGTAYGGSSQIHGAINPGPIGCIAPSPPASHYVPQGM
Method in brief: (§1)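 Lysate from HEK293T cells, 495 µg per sample in Tris/CHAPS/IGEPAL buffer with protease inhibitors, was treated for 3 h in triplicate with fragment at 200 µM or vehicle. Biotin-Ahx-Ub-VS was next added at 0.5 µM final for 1 h. The labelled DUBs were enriched with NeutrAvidin, digested with LysC and trypsin, and run by diaPASEF LC-MS/MS, with values given as average log2 fragment/vehicle ratios by unpaired t-test on global-median-normalised Spectronaut quantities of proteins with ≥2 unique peptides.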

ATXN3 = ATXN3 (UniProt P54252)
Chain of ATXN3 (P54252 whole entry): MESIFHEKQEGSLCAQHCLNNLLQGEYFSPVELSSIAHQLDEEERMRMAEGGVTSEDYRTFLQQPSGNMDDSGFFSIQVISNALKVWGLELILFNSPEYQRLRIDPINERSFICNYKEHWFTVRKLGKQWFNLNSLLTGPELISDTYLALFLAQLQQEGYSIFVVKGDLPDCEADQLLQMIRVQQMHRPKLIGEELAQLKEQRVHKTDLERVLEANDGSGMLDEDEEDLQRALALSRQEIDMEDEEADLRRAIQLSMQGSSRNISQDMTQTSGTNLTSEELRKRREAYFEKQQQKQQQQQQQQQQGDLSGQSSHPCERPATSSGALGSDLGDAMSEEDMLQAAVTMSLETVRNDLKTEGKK
Method in brief: as §1

BAP1 = molecular target: T2, BAP1 (UniProt Q92560)
T2 sequence (whole entry): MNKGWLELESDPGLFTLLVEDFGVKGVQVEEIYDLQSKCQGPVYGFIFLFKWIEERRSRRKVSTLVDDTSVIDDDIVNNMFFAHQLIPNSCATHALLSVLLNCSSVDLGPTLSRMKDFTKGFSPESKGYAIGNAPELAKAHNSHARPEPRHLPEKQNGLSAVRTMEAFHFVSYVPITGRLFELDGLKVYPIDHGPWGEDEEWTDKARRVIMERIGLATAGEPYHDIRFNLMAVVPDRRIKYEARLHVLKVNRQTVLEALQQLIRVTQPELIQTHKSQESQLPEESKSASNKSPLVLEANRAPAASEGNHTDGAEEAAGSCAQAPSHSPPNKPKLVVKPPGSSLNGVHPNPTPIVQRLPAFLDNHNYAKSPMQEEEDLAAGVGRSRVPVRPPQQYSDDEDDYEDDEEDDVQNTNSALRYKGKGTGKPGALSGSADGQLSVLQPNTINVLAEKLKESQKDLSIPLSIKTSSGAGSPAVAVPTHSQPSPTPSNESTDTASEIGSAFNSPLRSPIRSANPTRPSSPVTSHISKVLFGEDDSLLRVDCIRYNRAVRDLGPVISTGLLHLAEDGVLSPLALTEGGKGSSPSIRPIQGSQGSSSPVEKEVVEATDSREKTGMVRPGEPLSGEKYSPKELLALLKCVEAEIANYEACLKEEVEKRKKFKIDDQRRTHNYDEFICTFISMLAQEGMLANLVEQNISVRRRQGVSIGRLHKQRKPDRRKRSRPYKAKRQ
Method in brief: as §1

EIF3F = EIF3F (UniProt O00303)
Chain of EIF3F (O00303 whole entry): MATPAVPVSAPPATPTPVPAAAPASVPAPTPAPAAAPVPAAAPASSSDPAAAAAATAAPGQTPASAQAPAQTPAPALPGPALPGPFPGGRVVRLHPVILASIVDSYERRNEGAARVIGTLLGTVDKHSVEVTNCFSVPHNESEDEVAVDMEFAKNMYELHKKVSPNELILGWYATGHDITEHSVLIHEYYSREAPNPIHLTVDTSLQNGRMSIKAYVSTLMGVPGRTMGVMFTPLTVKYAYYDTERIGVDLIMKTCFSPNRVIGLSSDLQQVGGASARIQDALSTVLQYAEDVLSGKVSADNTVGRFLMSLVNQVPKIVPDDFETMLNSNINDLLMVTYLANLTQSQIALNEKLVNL
Method in brief: as §1

EIF3H = EIF3H (UniProt O15372)
Chain of EIF3H (O15372 whole entry): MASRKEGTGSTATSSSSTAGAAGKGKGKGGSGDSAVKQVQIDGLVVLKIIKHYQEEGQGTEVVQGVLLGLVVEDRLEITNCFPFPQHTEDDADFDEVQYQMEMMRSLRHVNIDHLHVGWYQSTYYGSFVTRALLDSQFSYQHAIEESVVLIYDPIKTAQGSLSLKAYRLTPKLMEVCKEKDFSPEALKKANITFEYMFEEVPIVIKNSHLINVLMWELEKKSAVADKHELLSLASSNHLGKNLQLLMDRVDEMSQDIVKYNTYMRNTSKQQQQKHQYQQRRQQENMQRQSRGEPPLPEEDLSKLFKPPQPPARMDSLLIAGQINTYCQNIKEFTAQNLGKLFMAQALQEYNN
Method in brief: as §1

FAM105A = molecular target: T3, FAM105A (UniProt Q9NUU6)
T3 sequence (whole entry): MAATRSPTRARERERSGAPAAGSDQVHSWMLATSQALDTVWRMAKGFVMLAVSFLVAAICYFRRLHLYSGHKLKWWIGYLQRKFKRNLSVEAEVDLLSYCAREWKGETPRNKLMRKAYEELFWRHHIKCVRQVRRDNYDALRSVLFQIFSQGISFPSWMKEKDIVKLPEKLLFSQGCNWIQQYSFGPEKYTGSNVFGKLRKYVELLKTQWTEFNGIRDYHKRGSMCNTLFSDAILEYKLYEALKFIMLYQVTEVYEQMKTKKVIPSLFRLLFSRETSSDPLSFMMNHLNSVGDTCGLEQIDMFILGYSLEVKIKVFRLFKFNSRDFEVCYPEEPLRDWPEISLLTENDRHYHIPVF
Method in brief: as §1

OTUB1 = OTUB1 (UniProt Q96FW1)
Chain of OTUB1 (Q96FW1 whole entry): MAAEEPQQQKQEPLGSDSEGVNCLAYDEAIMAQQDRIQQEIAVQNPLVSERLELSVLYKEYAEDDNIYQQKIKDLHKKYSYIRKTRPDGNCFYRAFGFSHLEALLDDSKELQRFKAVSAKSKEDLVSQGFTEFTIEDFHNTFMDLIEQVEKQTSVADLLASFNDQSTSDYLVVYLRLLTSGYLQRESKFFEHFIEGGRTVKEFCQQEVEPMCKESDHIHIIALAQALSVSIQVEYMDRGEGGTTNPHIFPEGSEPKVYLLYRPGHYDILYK
Method in brief: as §1

OTUD4 = molecular target: T4, OTUD4 (UniProt Q01804)
T4 sequence (whole entry): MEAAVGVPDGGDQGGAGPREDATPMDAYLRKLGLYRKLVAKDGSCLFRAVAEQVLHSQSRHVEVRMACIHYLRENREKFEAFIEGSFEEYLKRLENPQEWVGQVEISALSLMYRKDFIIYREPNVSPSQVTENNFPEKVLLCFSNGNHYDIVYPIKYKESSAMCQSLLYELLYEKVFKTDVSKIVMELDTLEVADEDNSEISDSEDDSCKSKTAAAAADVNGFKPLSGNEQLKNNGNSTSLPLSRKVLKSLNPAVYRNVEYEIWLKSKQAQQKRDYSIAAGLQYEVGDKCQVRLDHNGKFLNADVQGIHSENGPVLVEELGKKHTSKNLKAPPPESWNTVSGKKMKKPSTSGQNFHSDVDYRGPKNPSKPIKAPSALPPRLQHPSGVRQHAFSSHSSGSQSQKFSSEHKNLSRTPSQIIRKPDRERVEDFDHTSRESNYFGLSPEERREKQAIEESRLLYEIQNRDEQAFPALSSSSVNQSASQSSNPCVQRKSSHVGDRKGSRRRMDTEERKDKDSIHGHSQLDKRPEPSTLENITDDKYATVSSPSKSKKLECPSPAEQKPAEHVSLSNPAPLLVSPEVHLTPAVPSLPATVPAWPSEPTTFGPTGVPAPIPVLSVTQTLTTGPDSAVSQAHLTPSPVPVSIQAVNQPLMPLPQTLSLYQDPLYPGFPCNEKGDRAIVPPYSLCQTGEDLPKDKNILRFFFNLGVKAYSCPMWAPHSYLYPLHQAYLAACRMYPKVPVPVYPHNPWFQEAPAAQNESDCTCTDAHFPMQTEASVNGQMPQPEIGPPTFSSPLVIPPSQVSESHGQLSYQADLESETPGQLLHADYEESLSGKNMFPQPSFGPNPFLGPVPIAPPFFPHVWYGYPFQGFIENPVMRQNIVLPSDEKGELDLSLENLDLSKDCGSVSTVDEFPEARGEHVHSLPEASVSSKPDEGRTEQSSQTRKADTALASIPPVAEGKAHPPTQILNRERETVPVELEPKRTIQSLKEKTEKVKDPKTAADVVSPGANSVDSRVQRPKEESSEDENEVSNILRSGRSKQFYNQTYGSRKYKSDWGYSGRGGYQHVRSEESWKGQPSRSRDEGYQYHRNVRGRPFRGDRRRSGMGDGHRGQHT
Method in brief: as §1

OTUD5 = molecular target: T5, OTUD5 (UniProt Q96G74)
T5 sequence (whole entry): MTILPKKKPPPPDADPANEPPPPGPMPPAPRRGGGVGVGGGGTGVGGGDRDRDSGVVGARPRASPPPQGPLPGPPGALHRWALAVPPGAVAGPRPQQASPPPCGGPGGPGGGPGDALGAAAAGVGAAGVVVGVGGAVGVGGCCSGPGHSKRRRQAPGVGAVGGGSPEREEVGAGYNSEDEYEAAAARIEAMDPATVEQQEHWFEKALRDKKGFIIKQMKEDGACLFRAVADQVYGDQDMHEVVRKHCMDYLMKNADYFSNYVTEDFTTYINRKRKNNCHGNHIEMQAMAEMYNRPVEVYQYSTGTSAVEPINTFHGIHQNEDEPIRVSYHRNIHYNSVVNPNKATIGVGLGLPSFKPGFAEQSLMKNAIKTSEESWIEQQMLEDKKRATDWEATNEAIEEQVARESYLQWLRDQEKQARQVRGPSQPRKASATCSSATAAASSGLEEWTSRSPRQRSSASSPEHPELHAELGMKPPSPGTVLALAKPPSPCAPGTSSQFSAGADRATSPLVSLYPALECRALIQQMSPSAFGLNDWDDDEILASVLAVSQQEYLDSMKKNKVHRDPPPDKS
Method in brief: as §1

Measured: log2 ratio of Biotin-Ahx-Ub-VS probe labelling

O=C(CCl)N1CCC2(CCC(O)CC2)CC1
inactive: ALG13 -0.532 | ATXN3 -0.833 | BAP1 -0.626 | EIF3F -0.321 | EIF3H 0.288 | FAM105A 0.217 | OTUB1 -0.0501 | OTUD4 -0.206 | OTUD5 -0.29
